Data published in the supplement of paper PMC4380459.

system: tubulin (bovine brain); experiment: tubulin polymerization end-point dOD, fold change relative to DMSO vehicle; higher = more polymerization (stabilization); conditions: 50 µM; 60 min; 37 °C
Description: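 In-vitro tubulin polymerization assay (Cytoskeleton HTS kit) with 4 mg/ml bovine brain tubulin in G-PEM buffer and compound at 50 uM (0.5% DMSO). Turbidity was read at 340 nm every minute for 1 h at 37 C. The end-point change in OD (dOD) was converted to % fold change relative to the DMSO vehicle (0%), and runs were scaled using DMSO and Taxol controls. The paper calls >20% an effect, 20-40% weak and >40% strong; positive values mean stabilization, negative values destabilization. Scale: negative = destabilization.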

Row | SMILES | tubulin polymerization end-point dOD [%]
1 | CCc1cc2cc(OC)ccc2nc1SCC(=O)Nc1ccccc1C | 104
2 | COc1ccc2cc(CN(Cc3ccco3)C(=O)Nc3ccccc3OC)c(=O)[nH]c2c1 | 43.9
3 | CCOc1c(Cl)cc(C(=O)N2CCN(c3cccc(C)c3)CC2)cc1OC | -52.8
4 | Cc1ccc2cc(C)c3nn(CCNC(=O)c4ccncc4)c(=O)n3c2c1 | -34.2
5 | CC(=O)N1c2ccc(NC(=O)c3cc4cccc(C)c4nc3C)cc2CC1C (stereo not given) | 0.65
6 | COc1cn(-c2ccccc2)nc1C(=O)N1CCc2ccccc21 | -57.4
7 | Cc1cc2nc(/C=C/c3cccs3)sc2cc1C | 43.1
8 | CC(=O)Nc1ccc(Nc2nc(-c3c(C)nc4ccccn34)cs2)cc1 | 30.8
9 | COc1cccc2sc(NC(=O)C3CN(C(C)=O)c4ccccc4O3)nc12 (stereo not given) | -38.1
10 | CN(C)c1ncc(C(=O)Nc2ccc(Oc3ccc4c(c3)OCO4)cc2)cn1 | 8.04
11 | O=c1[nH]c(/C=C\c2ccccc2)nc2ccccc12 | 40.5
12 | CCOc1ccc2nc(SCC(=O)Nc3ccc(OC)cc3OC)c(C)cc2c1 | 14.5
13 | Cc1cnc(C(=O)Nc2ncc(Cc3cccc(C)c3Cl)s2)cn1 | -85.7
14 | CCC(C)Cc1c(C)sc2nc(SCc3nnc(C)o3)[nH]c(=O)c12 (stereo not given) | -13.9
15 | COc1ccc2cc(CN(Cc3cccs3)C(=O)Nc3ccccc3OC)c(=O)[nH]c2c1 | 17.1
16 | CS(=O)(=O)N1CCCc2cc(C(=O)Cn3cnc4scc(-c5ccc(F)cc5)c4c3=O)ccc21 | -30.9
17 | COc1ccc(NC(=O)CSc2nc3cc4c(cc3cc2C#N)OCO4)c(OC)c1 | 23.6
18 | CCS(=O)(=O)N1CCc2cc(C(=O)Cn3cnc4sc(C)c(-c5ccccc5)c4c3=O)ccc21 | 38.3
19 | Cc1ccc2cc(CN(CC3CCCO3)C(=S)Nc3ccccc3)c(=O)[nH]c2c1 (stereo not given) | 0.1
20 | COc1ccccc1NC(=S)N(Cc1ccccc1)Cc1cc2ccc(C)cc2[nH]c1=O | 272

Row | SMILES | tubulin polymerization end-point dOD [%]
21 | COc1ccccc1NC(=O)CSc1nnc(-c2cccnc2)n1-c1ccccc1C | -57.2
22 | Cc1ccc(/C=N/NC(=O)c2c(C)nc3ccc(Cl)cn23)cc1 | -21.2
23 | COc1ccc(/C=N/NC(=O)c2cccc(F)c2)cc1Br | -16.1
24 | CCc1ccccc1NC(=O)CSc1nc2cc3c(cc2cc1CC)OCO3 | -65
25 | COc1cc(C2NC(=O)c3ccccc3N2)cc2c1OCO2 (stereo not given) | -31.5
26 | O=C(Nc1ccccc1Cl)N(Cc1cccs1)Cc1cc2cc3c(cc2[nH]c1=O)OCCO3 | -17.8
27 | COC(=O)Nc1nc2cc(Sc3ccccc3)ccc2[nH]1 [Fenbendazole] | -27.1
28 | CCc1ccc2nc(SCC(=O)Nc3ccccc3OC)c(C#N)cc2c1 | -25
29 | Cc1ccc(/C=N\NC(=O)COc2ccccc2Br)c(C)c1 | -56.5
30 | Cc1ccc2cc(C)c3nn(CCNC(=O)c4cccnc4)c(=O)n3c2c1 | -40.4
31 | Cc1ccc2cc(C#N)c(SCC(=O)c3ccccc3)nc2c1 | -46.9
32 | Cc1cccc2cc(C#N)c(SCC(=O)c3ccc(F)cc3)nc12 | -11.1
33 | CC1Oc2nc3ccccc3cc2CN(Cc2ccc(F)cc2)C1=O (stereo not given) | 3.19
34 | O=C(c1cncn1-c1ccccc1)N1CCN(c2cccc(Cl)c2)CC1 | -50
35 | Cc1cccc(N2CCN(C(=O)c3cc(Cl)ccc3Cl)CC2)c1 | -45.7
36 | COc1ccc2cc(CN(Cc3cccs3)C(=O)Nc3ccccc3Cl)c(=O)[nH]c2c1 | -57.2
37 | Cc1cc(N2CCN(C(=O)c3c[nH]nc3-c3ccccc3)CC2)nc(C(C)C)n1 | -15.2
38 | CC(=O)c1c(C)[nH]c(C(=O)Nc2ccc(N3CCCC3)cc2)c1C | 27.6
39 | COc1ccc(OCc2nnc(SCC(N)=O)n2-c2cc(C)ccc2C)cc1 | -39.4
40 | Cc1cc2cc3c(cc2nc1SCC(=O)Nc1ccccc1Br)OCO3 | -1.3
